Hit rate of the full screen: of about 52,000 compounds, about 1,700 (3.3%) were called active. The sample as a whole holds a higher share of actives than the screen did. Values without a mark were called inactive. Rule as the data show it: active = survival mostly below about 52% (no sharp cut-off); inactive = mostly above about 56%.
The molecules below were run on Wild type (assay: growth inhibition of S. aureus wild type versus tarO mutant, primary screen, teichoic acid synthesis inhibitors, RN4220, OD600 (AID 463173)). Details: S. aureus RN4220 wild type/DeltatarO growth, OD600, 18 h, hits give low values, screened at 18.75 µg/mL (by protocol).
For `CCc1nn2c(=O)cc(COC(=O)Cc3ccccc3)nc2s1`, the survival was 59%.
In the case of `Cc1ccc(Cn2c(CNC(=O)c3cccc(C)c3)nc3ccccc32)cc1`, the survival is reported as 107%.
For `Cc1cccc(C(=O)Nc2nc(-c3nnn(-c4cc(F)ccc4F)c3C)ns2)c1`, the survival was 133%.
Molecule `COc1ccc(NC(=O)c2c(NCc3cccc(OC)c3)sc3c2CCC3)cc1` has a survival of 65%.
In the case of `CCn1ccc2c(OCC(=O)Nc3ccccc3C)cccc2c1=O`, the survival is reported as 0% (active).
Work on `Cc1cccc(C(=O)NCc2nc3ccccc3n2Cc2ccccc2Cl)c1` yielded a survival of 107%.
`COc1cc(C(=O)N2CCC(c3ccncc3)CC2)cc(OC)c1OC` was tested, and the survival was 78%.
In the case of `CCc1ccc(S(=O)(=O)Nc2cc3c(cc2N2CCOCC2)n(C)c(=O)c(=O)n3C)cc1`, the survival is reported as 1% (active).
Work on `CC(C)(C)n1nnnc1C(c1ccc2ncccc2c1)N1CCc2ccccc21` (configuration not stated) yielded a survival of 111%.
For `Cc1cccc(NC(=O)Cn2c(=O)oc3cc(S(=O)(=O)NCc4ccccc4)ccc32)c1`, the survival was 92%.
Molecule `CSc1ccc(CNC(=O)Cn2nc(N3CCN(c4ccccc4)CC3)ccc2=O)cc1` has a survival of 64%.
Work on `O=C(CSc1n[nH]c(-c2ccccc2)n1)N1CCN(c2ccc(F)cc2)CC1` yielded a survival of 65%.
`Cc1ccc(NC(=O)NCCOCCn2c(=O)oc3ccccc32)c(C)c1` gave a survival of 88%.
With `O=C(CSc1nnc(-c2ccccc2Br)n1-c1ccccc1)c1ccc(F)cc1` the survival was 4% (active).
In the case of `Cc1ccccc1-c1nc2scc(CCNC(=O)C(=O)Nc3ccc(F)cc3F)n2n1`, the survival is reported as -4% (active).
`Cc1ccccc1CS(=O)(=O)Cc1ccc(C(=O)NCCc2ccc(Cl)cc2)o1` showed a survival of 88%.
`COc1ccc(NC(=O)NC2COc3ccccc3C2)cc1Cl` (configuration not stated) was tested, and the survival was 65%.
Work on `Cc1cccc(Cn2nnc3c(=O)[nH]c(C4CCCN(C(=O)c5ccc(C(C)(C)C)cc5)C4)nc32)c1` (configuration not stated) yielded a survival of 23%.
Molecule `COc1ccc(-c2cc3nccc(-c4cc(Cl)c(C)cc4O)n3n2)cc1` has a survival of 82%.
`COc1ccc(C(=O)Nc2nc3c(s2)Cc2cc(OC)ccc2-3)cc1` gave a survival of 72%.
`CCOC(=O)c1c(-c2ccc(OC)cc2)oc2ccc(OCc3ccc(F)cc3F)cc12` showed a survival of 42%.
Molecule `CC(=O)c1cc2c(cc1N/C(=N/S(=O)(=O)c1ccc(C)cc1)c1ccc(F)cc1)OCO2` has a survival of 82%.
`CCCCC(=O)Nc1nnc(SCc2cc(=O)n3cc(C)ccc3n2)s1` gave a survival of 63%.
Molecule `COc1ccc(C(=O)Nc2ccc3nc(N4CCC(C)CC4)cc(C)c3c2)cc1` has a survival of 86%.
Molecule `O=C(NCc1cccc(F)c1)c1cccc(NC(=O)c2nsc3ccccc23)c1` has a survival of 87%.
`C=CCc1cccc2cc(-c3nc4ccc(C(=O)O)cc4[nH]3)c(=O)oc12` showed a survival of 83%.
In the case of `CN(Cc1ccccc1)C(=O)C1CCC(CNS(=O)(=O)c2ccc3c(c2)CCCC(=O)N3)CC1` (configuration not stated), the survival is reported as 131%.
`CCOC(=O)c1cc(-c2ccccc2)nn1Cc1ccccc1` was tested, and the survival was 2% (active).
`Cc1ccc(-c2nn(-c3ccc(F)cc3F)c3c2cnc2ccc(F)cc23)cc1` showed a survival of 65%.
`CC(CCc1ccccc1)NC(=O)CSc1n[nH]c(-c2ccc(F)cc2)n1` (configuration not stated) showed a survival of 134%.
For `Cc1c(Cl)cccc1NS(=O)(=O)c1ccc2[nH]cc(C(=O)NC3CCCC3)c(=O)c2c1`, the survival was 11% (active).
`CCOc1ccc(C(=O)Nc2ccc(-c3cc4ccccc4oc3=O)cc2)cc1Br` gave a survival of 75%.
With `Cc1cc(C)cc(OCCCn2c(CCNC(=O)C3CCCCC3)nc3ccccc32)c1` the survival was 27% (active).
`Cc1c(C(=O)Nc2ccc(-n3c(C)nc4ccccc4c3=O)cc2)cccc1[N+](=O)[O-]` showed a survival of 80%.
In the case of `CCCCCOc1ccc(/C=C/C(=O)Nc2sc(C(C)=O)c(C)c2C(=O)OCC)cc1OC`, the survival is reported as 76%.
`Cc1ccc(OCCCC(=O)Nc2sc3c(c2C(N)=O)CCC(C)C3)cc1` (configuration not stated) was tested, and the survival was 148%.
In the case of `Cc1ccc(C(=O)CC2(O)C(=O)N(CCc3ccccc3)c3ccc(Cl)cc32)cc1` (configuration not stated), the survival is reported as 3% (active).
`Clc1cccc(CSc2nc(NCCc3ccccc3)c3ccccc3n2)c1` gave a survival of 66%.
`Cc1ccc(Cl)cc1N1CCN(C(=O)c2cc3c(=O)oc4ccccc4c3s2)CC1` showed a survival of 71%.
With `CN1CN2C(=O)N3CN(C)CN4C(=O)N(C1)C2C34` (configuration not stated) the survival was 110%.
Molecule `COc1cccc(C(=O)c2sc(Nc3ccc(C)cc3C)c(S(=O)(=O)c3ccccc3)c2N)c1` has a survival of 94%.
For `CCOc1ccc(NC(=O)CSc2nc(-c3cccs3)cc(C(F)(F)F)c2C#N)cc1`, the survival was 66%.
In the case of `Cc1ccc(NC(=O)C(Cc2ccccc2)n2cccc2)cc1` (configuration not stated), the survival is reported as 96%.
With `Cc1ccc(CNC(=O)CCCN2C(=O)CCn3nc(-c4cn(C)c5ccccc45)cc32)cc1` the survival was 76%.
`COc1cccc(Nc2nc3ccccc3c3nncn23)c1` gave a survival of 84%.
In the case of `O=C(COc1ccc(Cl)cc1)Nc1ccc(O)c(-c2nc3ccccc3s2)c1`, the survival is reported as 69%.
Molecule `CCOc1ccccc1NC(=O)CSC1=Nc2ccccc2C2=NC(CC(=O)NC3CCCCC3)C(=O)N12` (configuration not stated) has a survival of 81%.
`CC(C)CNS(=O)(=O)c1ccc(S(=O)(=O)N2CCCN(Cc3ccccc3)C2)cc1` showed a survival of 97%.
In the case of `CCCCN1C(C(=O)c2ccccc2)=C(OC(C)=O)c2ccccc2S1(=O)=O`, the survival is reported as -2% (active).
With `COc1ccc(NS(=O)(=O)c2ccc3[nH]c4c(c3c2)CCCCCC4)cc1` the survival was -4% (active).
`Cc1ccc2sc(N3CCN(C(=O)CCS(=O)(=O)c4ccc(Cl)cc4)CC3)nc2c1C` was tested, and the survival was 75%.
For `Cc1nn(C(=O)c2ccccc2)c(C)c1Sc1ccc(Cl)cc1`, the survival was 6% (active).
For `CCC1CCc2c(sc(NC(=O)C3c4ccccc4Oc4ccccc43)c2C(=O)OC)C1` (configuration not stated), the survival was 80%.
`Cc1cc(C)c2nc(NC(=O)c3ccc(S(=O)(=O)N4CCC(C)CC4)cc3)sc2c1` showed a survival of 79%.
Molecule `CC1(C)Cc2nc3sc4c(N5CCOCC5)ncnc4c3cc2CO1` has a survival of 97%.
With `Cn1c(COc2ccccc2C(C)(C)C)nc2ccccc21` the survival was -17% (active).
In the case of `O=C(CCCCn1c(=O)c2ccccc2n(Cc2cccc(Cl)c2)c1=O)NCc1ccc2c(c1)OCO2`, the survival is reported as 98%.
In the case of `CCOc1ccc(NC(=O)CN2CCN(CC(=O)Nc3ccccc3OCC)CC2)cc1`, the survival is reported as 81%.
Molecule `COc1ccc(C2=NS(=O)(=O)N(C)C(C(=O)NCc3ccccc3)=C2)cc1OC` has a survival of 102%.
`Cc1cc(C)cc(Nc2nc3ccccc3nc2-n2nc(C)cc2C)c1` was tested, and the survival was 8% (active).
In the case of `COC(=O)c1ccccc1NC(=O)c1cc(-c2ccc(Cl)cc2)on1`, the survival is reported as 71%.
Molecule `Cc1cccc2sc(N3CCN(C(=O)CS(=O)(=O)c4ccc(F)cc4)CC3)nc12` has a survival of 73%.
Work on `CCOC(=O)c1sc2ncn(CC(=O)Nc3ccc(N(C)C)cc3)c(=O)c2c1C` yielded a survival of 89%.
Molecule `CCc1cccc(NC(=O)CN(C)S(=O)(=O)c2ccc3c(c2)CCCN3C(C)=O)c1` has a survival of 83%.
`COc1ccc(NC(=O)C2=C(C)C(=O)OC23CCN(C(C)C)CC3)cc1Cl` showed a survival of 77%.
For `CC(C)(C)OC(=O)N1CCC(c2c(C(=O)Nc3ccc4c(c3)OCCO4)cnn2-c2ccc(F)cc2)CC1`, the survival was 69%.
Molecule `COc1ccc(CNC(=O)c2cc(Nc3ccc(C)cc3C)nc3ccccc23)cc1` has a survival of 91%.
For `Cc1oc(-c2ccc(Cl)cc2)nc1CN1CCCC(C(=O)NCc2ccc(Cl)cc2)C1` (configuration not stated), the survival was 85%.
`CCN(CC)c1ccc(NC(=O)CN2C(=O)c3cccnc3Oc3ccccc32)c(C)c1` gave a survival of 135%.
Work on `O=C(CSc1nc2ccsc2c(=O)n1Cc1ccccc1Cl)NCc1ccc(Cl)cc1` yielded a survival of 75%.
In the case of `O=C(Cn1c(C(=O)NC2CCCCC2)cc2sccc21)c1ccccc1`, the survival is reported as 136%.
Work on `CCCOc1ccccc1C(=O)N1CCC(c2nc3ccccc3s2)CC1` yielded a survival of 68%.
`CCOc1cc(C(=O)Nc2cccc3cccnc23)cc(OCC)c1OCC` showed a survival of 23%.
With `Cc1ccc(S(=O)(=O)CCC(=O)N2CCN(c3nc4c(C)c(Cl)ccc4s3)CC2)cc1` the survival was 68%.
With `Cc1ccc(C2CCN(C(=O)Nc3ccc(Cl)c(Cl)c3)C2)cc1` (configuration not stated) the survival was -3% (active).
`COc1ccccc1CNC(=O)CCC(=O)N1CC2CCCN2c2ccccc21` (configuration not stated) gave a survival of 80%.
Work on `COC(=O)C1=C(C)Nc2nc3ccccc3n2C1c1ccccc1` (configuration not stated) yielded a survival of 91%.
`O=S1(=O)c2ccccc2N(Cc2ccccc2)c2ccccc21` was tested, and the survival was 69%.
In the case of `COc1ccccc1Cc1nc2ccccc2nc1SCC(=O)Nc1ccc2c(c1)OCO2`, the survival is reported as 45%.
For `COc1cc(NC(=O)c2cc3c(=O)n(Cc4ccco4)ccc3nc2C)cc(OC)c1OC`, the survival was 63%.
With `CCN1CCN(CCCNC(=O)c2ccc3c(c2)sc2nc(-c4ccc(C)cc4)cn23)CC1` the survival was 29%.
For `Cc1ccc(Cn2c(-c3ccccc3)nc3ccccc32)cc1`, the survival was 8% (active).
For `CC1CCCN(c2nc3c(-c4ccc(Cl)cc4)nnn3c3ccccc23)C1` (configuration not stated), the survival was 83%.
Molecule `COc1ccc(CNCc2c(C(=O)O)c(C)n(Cc3ccc(Cl)cc3)c2C)c(OC)c1` has a survival of 101%.
In the case of `CCOC(=O)c1c(NC(=O)CCCOc2ccc(C)cc2)sc2c1CCC(C)C2` (configuration not stated), the survival is reported as 2% (active).
For `CCCN(CCC)C(=O)c1cc2c(=O)n3cccc(C)c3nc2s1`, the survival was 80%.
In the case of `CCOc1ccc(CCNC(=O)C2COc3ccccc3C2)cc1OCC` (configuration not stated), the survival is reported as -2% (active).
In the case of `O=C(NCc1ccc(F)cc1)c1cc(-c2ccc(Cl)cc2)n[nH]1`, the survival is reported as 94%.
`CCCN(C(=O)CCn1cnc2onc(-c3ccc(F)cc3)c2c1=O)c1ccccc1C` was tested, and the survival was 72%.
`COC(=O)c1ccc(Nc2ncnc3c2cnn3C)cc1` was tested, and the survival was 81%.
Molecule `O=C(COc1ccccc1)Nc1c(C(=O)N2CCN(c3ccc(F)cc3)CC2)oc2ccccc12` has a survival of 74%.
In the case of `CCc1ccc(NC(=O)N2CCN(C(=O)c3nsc4ccccc34)CC2)cc1`, the survival is reported as 76%.
